Assay results taken from PubChem BioAssay AID504582 (Broad Institute, 2011).
Hit rate of the full screen: of about 340,000 compounds, about 2,300 (0.68%) were called active. No stated cut-off is given here; in the data, active means growth rescue above about 28% (passing the limit was not always enough); inconclusive means no clear call, values can overlap the other calls. What follows is part of a selection rich in actives, with near analogues and random picks from the rest.

assay: rescue of yeast from PfHsp40 toxicity, primary screen, S. cerevisiae, ATP luminescence (AID 504582);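 further: yeast W303a lacking pdr1 and pdr3 grown in galactose medium; growth measured after three days at 30 °C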; details: S. cerevisiae expressing PfHsp40, growth rescue, at 12.5 µM, hits give high values

Question: With COc1cccc(-n2c(=S)sc3c(=O)n(-c4ccccc4C)c(SCC(=O)O)nc32)c1 as the compound, how does the growth rescue read?
Answer: -1.96% (inactive)

Question: For CCn1c(SC)nc(O)c(C(c2ccc(OC)c(O)c2)c2c(O)nc(SC)n(CC)c2=O)c1=O, which growth rescue is on record?
Answer: -0.176% (inactive)

Question: With O=C(Nc1ccc2ccccc2c1)/C(=C\c1ccc2c(c1)OCO2)NC(=O)c1ccco1 as the compound, how does the growth rescue read?
Answer: 0.409% (inactive)

Question: For S=C(NCCC1=CCCCC1)Nc1ccccc1, which growth rescue is on record?
Answer: 9.46% (inactive)

Question: With CN(C)C=NC(=O)c1cccn1-c1ncc(C(F)(F)F)cc1Cl as the compound, how does the growth rescue read?
Answer: -0.737% (inactive)

Question: With O=C(c1ccc2c(c1)OCO2)N1CCNc2ccccc2C1 as the compound, how does the growth rescue read?
Answer: -1.38% (inactive)

Question: With COC(=O)Cc1cc(=O)n(-c2nc3ccccc3s2)[nH]1 as the compound, how does the growth rescue read?
Answer: 103% (active)

Question: With COC(=O)CN1C(=O)[C@H]2[C@@H](C3CC3)N3C(=O)CN(Cc4ccc(-c5ccccc5)cc4)C(=O)[C@@]3(Cc3ccccc3)[C@H]2C1=O as the compound, how does the growth rescue read?
Answer: -1.17% (inactive)

Question: Which growth rescue does the source give for Cc1ccnc2nc(C(=O)Nc3nnc(-c4ccccc4)o3)nn12 here?
Answer: -0.238% (inactive)

Question: For CCCCC/C=C/C1=CC(=O)C[C@H](c2ccc(Cl)cc2)C1, which growth rescue is on record?
Answer: -0.132% (inactive)

Question: For O=C(NC(=S)Nc1cccc(-c2ccc(CO)o2)c1)c1cccs1, which growth rescue is on record?
Answer: 5.49% (inactive)

Question: For CC1(C)NC(=O)N(CCCCSc2ccc(Cl)cc2)C1=O, which growth rescue is on record?
Answer: 0.18% (inactive)

Question: For COc1ccccc1/C=N\Nc1cc(C)nc(-n2nc(C)cc2C)n1, which growth rescue is on record?
Answer: 143% (active)

Question: Which growth rescue does the source give for CCc1ccc(NC(=O)NC(C)c2ccc3c(c2)OCO3)cc1 (centres undefined) here?
Answer: 1.14% (inactive)

Question: Which growth rescue does the source give for O=C(NCCN1CCOCC1)c1cc(Sc2cccc(Cl)c2)nc2ccccc12 here?
Answer: 1.79% (inactive)

Question: With O=S(=O)(Cc1ccccc1)c1nc2ccccc2n1Cc1ccccn1 as the compound, how does the growth rescue read?
Answer: -1.91% (inactive)

Question: For CCN1CCN(C(=O)CN(C)S(=O)(=O)c2ccc3ccccc3c2)CC1, which growth rescue is on record?
Answer: -0.824% (inactive)

Question: Which growth rescue does the source give for Cc1cc(NC(=O)CSc2nc(=O)cc(N)n2-c2ccc(F)cc2)no1 here?
Answer: -0.428% (inactive)

Question: For CCN(CC)S(=O)(=O)c1ccc(CNC(=O)CN2C(=O)NC3(CCc4ccccc43)C2=O)cc1 (centres undefined), which growth rescue is on record?
Answer: 0.805% (inactive)

Question: For CCC(=O)N1CCN(c2ccccc2NC(=O)COc2cccc(C)c2C)CC1, which growth rescue is on record?
Answer: 2.68% (inactive)

Question: Which growth rescue does the source give for CC(C)Cn1c(SCC(=O)Nc2ccc(Cl)cc2F)nc(O)cc1=O here?
Answer: 1.12% (inactive)

Question: For CC(=O)c1cccc(NC(=S)N2CCN(S(C)(=O)=O)CC2)c1, which growth rescue is on record?
Answer: -0.215% (inactive)

Question: With Cc1ccoc1C(=O)Nc1cccc(Oc2ccccc2)c1 as the compound, how does the growth rescue read?
Answer: 372% (active)

Question: With CCc1ccc(NC(=O)c2ccc(Cn3cc([N+](=O)[O-])cn3)cc2)cc1 as the compound, how does the growth rescue read?
Answer: -0.255% (inactive)

Question: For Cc1ccc(/C=N/NC(=O)C2=NNC(c3ccccc3)(c3ccccc3)C2)c(O)c1, which growth rescue is on record?
Answer: -0.682% (inactive)

Question: Which growth rescue does the source give for O=C(Nc1ccc2ccccc2c1)/C(=C/c1cccc(Br)c1)NC(=O)c1ccco1 here?
Answer: 1.72% (inactive)

Question: For Cc1cc(C(=O)CCC(=O)NNC(=O)c2ccccc2O)c(C)s1, which growth rescue is on record?
Answer: -0.863% (inactive)

Question: With Oc1ccc2ccccc2c1N=Nc1nccs1 as the compound, how does the growth rescue read?
Answer: 118% (active)

Question: With COc1ccc(CNC(=O)COC(=O)C2=Cc3ccccc3OC2)cc1 as the compound, how does the growth rescue read?
Answer: 0.075% (inactive)

Question: With Cc1noc(C)c1COc1ccc(C(=O)NCCOc2ccccc2)cc1 as the compound, how does the growth rescue read?
Answer: 0.221% (inactive)

Question: For Oc1c(C(c2ccccn2)N2CCOCC2)ccc2cccnc12 (centres undefined), which growth rescue is on record?
Answer: 457% (active)

Question: Which growth rescue does the source give for O=C(Nc1cccc([N+](=O)[O-])c1)Nn1cnnc1 here?
Answer: 0.084% (inactive)

Question: For Cn1cccc1/C=N/NC(=O)c1ccc(OC(F)(F)C(F)F)cc1, which growth rescue is on record?
Answer: -1.34% (inactive)

Question: For CCOC(=O)Cc1csc(SCC(=O)Nc2ccc(C)cc2F)n1, which growth rescue is on record?
Answer: 0.85% (inactive)

Question: For CSCCC(NC(=O)COc1ccccc1)C(=O)N1CCN(c2cccc(C(F)(F)F)c2)CC1 (centres undefined), which growth rescue is on record?
Answer: 197% (active)

Question: With COC(=O)C1=NNC2(c3ccc(C)cc3)C(=O)N(c3cccc(C)c3C)C(=O)C12 (centres undefined) as the compound, how does the growth rescue read?
Answer: -0.596% (inactive)

Question: For O=C(N[C@@H](Cc1c[nH]c2ccccc12)C(=O)O)OCC1c2ccccc2-c2ccccc21, which growth rescue is on record?
Answer: -1.08% (inactive)

Question: For COc1cc(C(=O)NCc2ccncc2)cc(Br)c1OCc1ccccc1, which growth rescue is on record?
Answer: 1.27% (inactive)

Question: Which growth rescue does the source give for CCc1cc(C(N)=O)c(NC(=O)c2ccc(OC)cc2)s1 here?
Answer: 648% (active)

Question: With O=C1NC2(CCCCCC2)C(=O)N1CCS(=O)(=O)Oc1ccccc1 as the compound, how does the growth rescue read?
Answer: 0.283% (inactive)

Question: For Cc1ccc2c(C)c(C(=O)N(C)CCC3CCCCO3)oc2c1C (centres undefined), which growth rescue is on record?
Answer: 15.7% (inactive)

Question: With COc1ccc(N2CCN(C(=O)CNC(=O)c3ccc(Br)o3)CC2)cc1 as the compound, how does the growth rescue read?
Answer: 0.176% (inactive)

Question: Which growth rescue does the source give for O=C(CN(c1ccc2c(c1)OCCO2)S(=O)(=O)c1ccccc1)Nc1ccc2c(c1)OCO2 here?
Answer: 0.974% (inactive)

Question: Which growth rescue does the source give for Cc1c(Cl)c([N+](=O)[O-])nn1Cc1ccc(C(=O)N/N=C\c2cc(Cl)ccc2O)o1 here?
Answer: 29.8% (active)

Question: For CSCCC(NC(=O)COc1ccccc1)C(=O)OCCOc1ccc(F)cc1 (centres undefined), which growth rescue is on record?
Answer: -0.578% (inactive)

Question: With COc1ccc(/C=C(\C#N)c2c[nH]c3ccccc23)cc1 as the compound, how does the growth rescue read?
Answer: 509% (active)

Question: For S=c1[nH]nc(-c2ccco2)n1/N=C/c1ccc(Br)s1, which growth rescue is on record?
Answer: 152% (active)

Question: Which growth rescue does the source give for COc1ccc(CNC(=O)COC(=O)c2sccc2C)cc1OC here?
Answer: -0.071% (inactive)

Question: With COc1cccc(NC(=O)C2CCCN2C(=O)OCc2ccccc2)c1 (centres undefined) as the compound, how does the growth rescue read?
Answer: 0.607% (inactive)

Question: Which growth rescue does the source give for Cc1csc(NC(=S)Nc2cccc(Cl)c2)n1 here?
Answer: 118% (active)

Question: For Cn1c(CCC(=O)OCC(=O)NCc2ccccc2Cl)nc(=O)c2ccccc21, which growth rescue is on record?
Answer: 1.08% (inactive)

Question: Which growth rescue does the source give for COc1ccc(C(=O)NC2CC2)cc1OC1CCN(Cc2cnn(C)c2)CC1 here?
Answer: -0.458% (inactive)

Question: Which growth rescue does the source give for CCOc1ccccc1N(CC(=O)NC1CCCCC1)C(=O)CCCC(=O)Nc1ccccn1 here?
Answer: 0.515% (inactive)

Question: With O=C1Nc2cc(Cl)c(Cl)cc2N(O)N1c1cc(Cl)cc(Cl)c1 as the compound, how does the growth rescue read?
Answer: 7.24% (inactive)

Question: Which growth rescue does the source give for COc1ccc(Oc2cn[nH]c2-c2ccc(OC)cc2O)cc1 here?
Answer: 10.8% (inactive)

Question: Which growth rescue does the source give for Cc1ccc(NN=Nc2nc3c([nH]2)c(=O)n(C)c(=O)n3C)cc1 here?
Answer: -0.566% (inactive)

Question: With CC(Oc1cccc(NC(=O)c2cccs2)c1)C(=O)c1ccccc1 (centres undefined) as the compound, how does the growth rescue read?
Answer: 3.27% (inactive)

Question: For COc1ccc(NC(=O)N2CCCC(c3nc(-c4ccc(F)cc4)no3)C2)cc1 (centres undefined), which growth rescue is on record?
Answer: 0.883% (inactive)

Question: With CCOc1ccc(NC(=O)C2CCN(C(=O)N3CCOc4ccccc43)CC2)cc1 as the compound, how does the growth rescue read?
Answer: 2.49% (inactive)
